According to ChEMBL document CHEMBL4513216, “Probing the Open Global Health Chemical Diversity Library for Multistage-Active Starting Points for Next-Generation Antimalarials” (ACS Infect Dis, 2020):
Among all 69,000 compounds or so, about 8,600 (12%) showed an effect of 50% or more. This excerpt belongs to a sample that is enriched for strong results.

test system: Plasmodium berghei; experiment: Screen against P. berghei liver stage (PbLuc), transformed with Luciferase, at 10uM; format: functional, HepG2; details: tested at 10 uM

| Structure (SMILES) | INHIBITION |
| --- | --- |
| CCC1=N[C@@]2(CC[C@@H]3CN(Cc4ccc(Cl)cc4)C[C@@H]32)C(=O)N1 | 35.3% |
| O=c1[nH][nH]cc1-c1ccnc(NCCN2CCCC2)n1 | 25.3% |
| CCOc1cc(F)ccc1NC(=O)NCC(c1cnn(C)c1)N(C)C (stereo not drawn) | 44.9% |
| CCn1cc(CN2CCCN(C(=O)c3sc(C)nc3C)CC2)cn1 | 7.08% |
| CCN1CCCC1CN(Cc1ccon1)CC1CCN(CCOC)CC1 (stereo not drawn) | 81.2% |
| CN(CC(=O)N1CC(C)(C)[C@](O)(C2CC2)C1)Cc1cccnc1 | -3.94% |
| Cn1cccc1C(=O)N1CC[C@H]2[C@@H]1CCC(=O)N2c1ccccc1 | 43.8% |
| Cc1ccc(CN2CC[C@H](O)[C@@H](n3ccc(=O)[nH]c3=O)CC2)cc1 | 37.6% |
| Cc1cccc2cc(CN3CCCN4CCC[C@H]4C3)c(=O)[nH]c12 | 34.9% |
| O=C(NCc1ccc(F)cc1)N1CCN(CC(O)C2CC2)CC1 (stereo not drawn) | 30.8% |
| c1cc(CN2CCC[C@@H](Cn3nnc(-c4cnccn4)n3)C2)ccn1 | 18.285% |
| Cc1csc(CN2CCn3c(COc4cccnc4)cnc3C2C)n1 (stereo not drawn) | 31.2% |
| CC(C)c1nc2n(n1)CC(NCc1ncc(C(C)(C)C)o1)CC2 (stereo not drawn) | -33.9% |
| CC(C)n1cnnc1C1CCCN(C(=O)COCc2ccccc2)C1 (stereo not drawn) | 2.3% |
| COc1ccc(CN2CCOC3(CCCN(c4cnccn4)C3)C2)cc1 (stereo not drawn) | 44.2% |
| CCCN1CCCC2(CCN(c3nc(C)nc4ccsc34)C2)C1=O (stereo not drawn) | 76.5% |
| COc1ccc(Cl)cc1NCc1cc(C)on1 | 11.783% |
| O=C1CC[C@H]2[C@H](CCN2C(=O)c2ccc[nH]2)N1CCN1CCOCC1 | -14.4% |
| CCN(CC)CC1CN(Cc2ccco2)Cc2nccn2C1 (stereo not drawn) | -33.9% |
| CC(=O)NCCNc1nc(-c2ccccn2)nc2c1c(C)nn2C | 39.1% |
| COc1ccccc1C1(O)CCCN(C(=O)c2csc(C(C)=O)c2)C1 (stereo not drawn) | 36% |
| Clc1cc(N2CCN(C3CCOCC3)CC2)nc2[nH]ccc12 | 5.91% |
| Cc1cnn(CC2CCN(CC(O)c3ccccc3)CC2)c1 (stereo not drawn) | 33% |

| Structure (SMILES) | INHIBITION |
| --- | --- |
| Cc1n[nH]c2c1C(c1ccc(Cl)cc1)SCC(=O)N2 (stereo not drawn) | 46.7% |
| COCC1CC2(CCN(Cc3ccccn3)CC2)CN1C(C)C (stereo not drawn) | -2.27% |
| Cc1nc(Nc2nncs2)cc(C2CCCN2)n1 (stereo not drawn) | -8.275% |
| CN1CCN(Cc2ccc(Cl)cc2)CC1C(=O)O (stereo not drawn) | 17% |
| CO[C@H]1CN(C(=O)c2ccccn2)[C@@H]2CCCO[C@H]12 | 36.4% |
| O=C1NCCN1C1CCN(Cc2nc(-c3ccoc3)no2)CC1 | 17% |
| Cc1ccc(N2CCCN(C(=O)c3cn(C)c4ccccc34)CC2)nn1 | 87.2% |
| Cc1ccc(OCCSCCn2nc3ccccn3c2=O)cc1 | 22% |
| CCc1nc(-c2cncnc2C2CCNC2)no1 (stereo not drawn) | 3.6% |
| CCOc1ccc2nc(CN3CCC(CN)C3)ccc2c1 (stereo not drawn) | 57.5% |
| CCC=C(C)C(=O)NCCc1csc(N2CCCC2)n1 | 41.4% |
| Cc1nc(C(C)C)ncc1C(=O)N1CCCC(N2CCCC2)C1 (stereo not drawn) | 26.8% |
| Cc1cnc(N(C)CCCc2cnn(C)c2)nc1N(C)C | -0.996% |
| CCS(=O)(=O)N1CCC[C@]2(C(=O)N(C)C)CN(c3ccccn3)C[C@@H]2C1 | 4.92% |
| CCN1CC2(CC1=O)CN(Cc1ccco1)CCN(C(=O)N(C)C)C2 (stereo not drawn) | 5.14% |
| O=C(Cc1cc(-c2ccc3c(c2)OCCO3)on1)NCc1ccccn1 | 70% |
| CNC(=O)[C@@H]1[C@@H](c2ccccc2)CN2CCN(Cc3ccco3)C[C@H]12 | 57% |
| Cc1ccc(N2CCC3(CCN(Cc4ccccn4)CC3)CC2)nn1 | -42.6% |
| O=C(c1ccc2c(c1)[nH]c(=O)n2C1CCCC1)N1CCC1 | 21.1% |
| COCCNc1nc(C2CCCC2)nc2c1CCNCC2 | -39.9% |
| Cc1cccc(COC2COC3(CCN(S(C)(=O)=O)CC3)C2)n1 (stereo not drawn) | 44.2% |
| CCN(CC)[C@@H]1CN(C(=O)c2ccnnc2)[C@@H]2CCCO[C@H]12 | -62.8% |
| CC(C)n1ccnc1C1CCCN(c2cc(C(=O)NC3CC3)ccn2)C1 (stereo not drawn) | 31.2% |

| Structure (SMILES) | INHIBITION |
| --- | --- |
| O=C1CC2(CCCNC2)C(=O)N1Cc1cccc(F)c1 (stereo not drawn) | 0.112% |
| CN(CCCO)Cc1cc(Cl)ccc1OCC(O)CN1CCCCCC1 (stereo not drawn) | -50.7% |
| COc1cccc2c1OCCCN(c1nc(N)nc3c1CCNC3)C2 | 27.6% |
| Nc1nccnc1C1CN(C(=O)c2cnc(C3CC3)nc2)CCO1 (stereo not drawn) | 26.8% |
| CCc1[nH]c2c(CNc3nccc(N)n3)cc(F)cc2c1C | 55.4% |
| COc1nc2ccn(CCNc3cc(C)ccn3)c(=O)c2cc1C#N | 58.3% |
| O=C(CNC(=O)c1cnccn1)Nc1ncc[nH]1 | 71.2% |
| CN1CC2(CCCN(Cc3nnc(-c4cccc(F)c4)o3)C2)OC1=O (stereo not drawn) | 19.4% |
| COCCS(=O)(=O)N(Cc1cscn1)c1ccccc1 | 22.8% |
| Cn1ncc2c1C(COCC1CC1)CN(Cc1ccco1)C2 (stereo not drawn) | 20.6% |
| COc1ccc(C2SCC(=O)Nc3n[nH]cc32)c(OC)c1OC (stereo not drawn) | 32.5% |
| CN(C)S(=O)(=O)N1CC[C@]2(C[C@H](OCc3ccncc3)CO2)C1 | 57.1% |
| CC(C)(C)OC(=O)NCCNC(=O)c1ccc2cc[nH]c2c1 | -16% |
| COc1ccc(OCC(=O)NS(=O)(=O)c2ccc(Cl)s2)cc1 | 17.7% |
| c1ccc(-c2cc(CN3C[C@H]4CC[C@@H](C3)N(CC3CCC3)C4)on2)cc1 | 86.8% |
| O=C(N1CCCC1)N1CCn2c(Cn3cccn3)cnc2C1 | 38.1% |
| CO[C@@H]1CN(c2ccccc2)S(=O)(=O)[C@@]12CCN(C(=O)N(C)C)C2 | 51.7% |
| CCN1CC(COC(=O)c2cccc(Br)c2)CC1=O (stereo not drawn) | 16.8% |
| CCC[C@@H]1CN(S(=O)(=O)c2ccc(C)c(F)c2)C[C@H]1N(C)C | 37.8% |
| Cc1noc(C2CCCCN2C(=O)NCc2ccco2)n1 (stereo not drawn) | 26.4% |
| Cn1cccc1C(=O)N1C[C@H]2CN(CC3CC3)C(=O)[C@H]2C1 | 2.26% |
| N#Cc1ccc(CNC(=O)NC2CCN(CC(F)(F)F)C2)cc1 (stereo not drawn) | 52% |
